Results: PubChem BioAssay AID1259249 (Broad Institute, 2017)
Where “and” joins values, the source holds several entries; their conditions need not be identical. Identical values can stand only once. Hit rate of the full screen: of about 86,000 compounds, about 220 (0.26%) were called active.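 How the source made its calls: active means mean growth activity at or below -80% and every replicate also at or below -80%; inconclusive means mean at or below -80% but some replicate above -80%; inactive means mean growth activity above -80%.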 The full list was thinned out, with actives kept by preference.

test: C. difficile growth inhibitors, primary screen, HTS (AID 1259249); conditions: Clostridium difficile clinical isolate growth, OD600, 24 h; stronger effect = lower value; screened at 16 µg/mL (by protocol);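 further: 0% = DMSO wells and -100% = levofloxacin 16 µg/mL wells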

Growth activity, negative = inhibition, inactive:
CO[C@H]1CN(C)C(=O)c2ccc(NC(=O)Nc3ccc(F)cc3)cc2OC[C@@H](C)NC[C@H]1C 0.388%, CO[C@H]1CN(C)C(=O)c2ccc(NC(=O)c3cnccn3)cc2OC[C@H](C)N(C)C[C@@H]1C 4.99%, O=C(c1cccc(F)c1)N1CC[C@@H]2[C@H](CO)Nc3ccc(C#Cc4ccccc4)cc3[C@@H]21 0.292%, O=C(Cc1cccnc1)N1CC(=O)N2[C@@H](CO)[C@H](c3ccc(C#CC4CC4)cc3)[C@@H]2C1 -8.63%, CC(C)NC(=O)N1[C@@H]2CN(C(=O)C3CCCCC3)c3ccccc3[C@@H]2[C@@H]1CO -5.28%, CO[C@@H]1CN(C)C(=O)c2ccc(NC(=O)NC(C)C)cc2OC[C@@H](C)N(C)C[C@H]1C -0.836%, CCCNC(=O)N1[C@@H]2CNC[C@H]1C2c1ccc(-c2cccc(C)c2)cc1 (some centres not stated) -6.26% and -5.23%, CCNC(=O)C[C@H]1CC[C@@H]2[C@H](COc3ccc(NC(=O)Nc4cccc(Cl)c4)cc3C(=O)N2C)O1 -2.43%, C[C@@H]1CN([C@@H](C)CO)C(=O)c2cc(NS(=O)(=O)c3cn(C)cn3)ccc2O[C@@H](C)CCCCO[C@H]1CN(C)S(=O)(=O)c1cccs1 1.84%, CN(C)C(=O)C[C@@H]1CC[C@H]2[C@@H](COC[C@H](O)CN2S(=O)(=O)c2ccccc2)O1 0.743% and 2.09%, CN1C(=O)c2cc(NC(=O)C3CCCCC3)ccc2OC[C@H]2O[C@@H](CC(=O)NC3CCCC3)CC[C@@H]21 -2.9%, COCc1cn(CC[C@@H]2CC[C@@H](NC(=O)Nc3ccc(C(F)(F)F)cc3)[C@H](CO)O2)nn1 1.56%, Cc1ccc(-c2ccc3c(c2)O[C@H](CN(C)C(=O)CC2CC2)[C@@H](C)CN([C@H](C)CO)S3(=O)=O)cc1 3.19%, CO[C@@H]1CN(C)C(=O)c2cc(NC(=O)C3CCCC3)ccc2OC[C@@H](C)N(Cc2ccc(F)cc2)C[C@H]1C 7.43%, N#Cc1ccc(-c2ccc(C3[C@H]4CNC[C@@H]3N4S(=O)(=O)c3ccccc3F)cc2)cc1 (some centres not stated) 29.2%, C/C=C/c1ccc([C@@H]2[C@@H](CO)N(C(=O)c3ccccc3)C23CN(C(C)=O)C3)cc1 -2.56%, CN(C)CC(=O)N[C@H]1CC[C@H](CCNC(=O)C2CCCCC2)O[C@H]1CO -2.36%, CC(=O)N(C)C[C@H]1[C@H](c2ccc(C3=CCCCC3)cc2)[C@H](CO)N1CC1CC1 33.9%, COc1ccc2c3c([nH]c2c1)[C@H](CO)N(C(=O)Nc1ccc(F)cc1)CC31CN(S(=O)(=O)c2cccc(F)c2)C1 0.0849%, COc1ccccc1CN1[C@H](CO)[C@@H](c2ccccc2)C12CN(C(=O)c1cnccn1)C2 5.54%, O=C(N[C@@H]1CC[C@@H](CC(=O)N2CCc3ccccc3C2)O[C@H]1CO)C1CC1 -3.47%, CN(C)C(=O)c1ccc(-c2ccc(C3[C@@H]4CN(C(=O)Nc5ccccc5)C[C@H]3N4)cc2)cc1 (some centres not stated) 4.58%, COc1ccc(S(=O)(=O)N2CC[C@@H]3[C@H](CO)Nc4ccc(C#Cc5cccc(OC)c5)cc4[C@@H]32)cc1 47.9%, COc1ccc(CN(C)C[C@@H]2OCCCC[C@H](C)Oc3ccc(NS(=O)(=O)c4ccc(F)cc4)cc3C(=O)N([C@H](C)CO)C[C@H]2C)cc1 8.17%, COc1ccccc1NC(=O)N1C[C@H]2[C@@H](c3ccccc31)[C@H](CO)N2Cc1ccc2c(c1)OCO2 -2.67%, CN1c2ccc(Br)cc2[C@@H]2[C@@H](CCN2S(=O)(=O)c2ccc(F)cc2)[C@@H]1CO 67.3%, CO[C@@H]1CN(C)C(=O)c2ccc(NS(=O)(=O)c3ccc(Cl)cc3)cc2OC[C@@H](C)N(C)C[C@@H]1C -1.74%, N#C[C@H]1[C@@H](c2ccccc2C2=CCCC2)[C@H](CO)N1C(=O)c1cccc(F)c1 -5.69%, COCC(=O)N1CC[C@@H]2[C@@H](CO)Nc3ccc(-c4ccc(C(=O)N(C)C)cc4)cc3[C@@H]21 -7.52%, CN1C(=O)c2cc(NC(=O)c3cnccn3)ccc2OC[C@H]2O[C@@H](CC(=O)NCC3CCCCC3)CC[C@@H]21 0.457%, Cc1ccc(-c2cnc3c(c2)C(=O)N([C@H](C)CO)C[C@H](C)[C@@H](CN(C)C(=O)c2cccc(F)c2)O3)cc1 0.45%, CC=Cc1ccc2n(c1=O)C[C@H]1[C@H](CO)[C@@H](C(=O)NC3CCCC3)N(Cc3cccnc3)[C@@H]21 (mixture of isomers) 1.31%, COc1ccccc1NC(=O)N1C[C@@H]2[C@H](c3ccccc31)[C@H](CO)N2CC1CCOCC1 8.14%, CO[C@@H]1CN(C)C(=O)c2cc(NC(=O)Nc3cccc(Cl)c3)ccc2OC[C@@H](C)N(C)C[C@@H]1C -2.08%, O=C(N[C@H]1CC[C@H](CCNS(=O)(=O)c2ccc(F)cc2)O[C@H]1CO)c1cccc(F)c1 -5.13%, CNC[C@H]1OCCCC[C@H](C)Oc2ccc(NC(=O)Nc3ccc(C(F)(F)F)cc3)cc2C(=O)N([C@H](C)CO)C[C@@H]1C 8.32%, CC=Cc1ccc2n(c1=O)C[C@H]1[C@H](CO)[C@@H](C(=O)NC3CCCC3)[C@@H]2N1C(=O)c1cnccn1 (mixture of isomers) 3.3%, COc1ccccc1NC(=O)N1CC(=O)N2[C@H](C1)[C@H](c1ccc(C#Cc3ccccc3)cc1)[C@@H]2CO 12.6%, COCC(=O)N1CC(=O)N2[C@H](C1)[C@@H](c1ccc(C#Cc3cccc(OC)c3)cc1)[C@@H]2CO -20.7%, O=S(=O)(N[C@H]1CC[C@@H](CCNS(=O)(=O)c2ccccc2Cl)O[C@@H]1CO)c1ccccc1 -8.16%, COc1ccc2c3c([nH]c2c1)[C@@H](CO)N(Cc1nccs1)CC31CCN(C(=O)C2CCCC2)CC1 1.43%, C/C=C/c1ccccc1[C@H]1[C@@H](C#N)N(C(C)=O)[C@@H]1CO -2.31%, O=C(c1cccc(F)c1)N1CC[C@@H]2[C@H](CO)Nc3ccc(-c4ccccc4)cc3[C@@H]21 6.91%, CCCNC(=O)N1[C@H](CO)[C@@H]2c3ccccc3N(C(=O)C3CC3)C[C@@H]21 1.07%, COc1ccccc1C#Cc1ccc2c(c1)O[C@H](CN(C)Cc1cccnc1)[C@@H](C)CN([C@H](C)CO)S2(=O)=O 2.69%, C/C=C/c1ccc([C@H]2[C@H](CO)N(C(=O)CN(C)C)C23CN(C(=O)C2CC2)C3)cc1 -0.638%, CO[C@H]1CN(C)C(=O)c2cc(NS(=O)(=O)c3ccccc3C)ccc2OC[C@@H](C)NC[C@@H]1C -1.27%, C[C@@H]1CN([C@H](C)CO)S(=O)(=O)c2ccc(C3=CCCC3)cc2O[C@H]1CN(C)C(=O)CC1CC1 3.03%, COCc1cn(CC[C@H]2CC[C@H](NC(=O)Cc3cccnc3)[C@H](CO)O2)nn1 1.58%, O=C(C1CCC1)N1C[C@H]2[C@@H](c3ccccc31)[C@H](CO)N2C(=O)Nc1cccc(F)c1 -2.73%, CCS(=O)(=O)N1CC(=O)N2[C@H](CO)[C@@H](c3ccc(C#Cc4cccc(F)c4)cc3)[C@@H]2C1 -11.9%, O=C(C1CCCC1)N1CC(=O)N2[C@H](C1)[C@@H](c1ccc(-c3ccccc3F)cc1)[C@@H]2CO 2.69%, O=C(C[C@@H]1CC[C@@H](NC(=O)C2CCOCC2)[C@H](CO)O1)NCC1CC1 1.16%, Cc1nc(N2[C@H](CO)[C@H](c3ccccc3)[C@H]2CNCC2CCC2)sc1C 8.18%, C[C@@H]1CCCCO[C@@H](CN(C)C(=O)NC2CCCCC2)[C@H](C)CN([C@H](C)CO)C(=O)c2cc(NC(=O)Nc3cccc4ccccc34)ccc2O1 2.69%, O=C(NCC1CC1)[C@@H]1[C@@H](CO)[C@@H]2Cn3c(ccc(-c4ccccc4)c3=O)[C@H]1N2Cc1nccs1 -2.44%, CCCC(=O)Nc1ccc2c(c1)OC[C@H](C)N(C(=O)CC)C[C@H](C)[C@@H](OC)CN(C)C2=O -5.26%, CO[C@H]1O[C@H](CO)[C@@H](OC(=O)Nc2ccc(C(F)(F)F)cc2)[C@H](OC(=O)Nc2ccc3c(c2)OCO3)[C@H]1OC(=O)Nc1ccc2c(c1)OCO2 16.4%, Cc1noc(C)c1NC(=O)N(C)C[C@H]1OCCCC[C@@H](C)Oc2ccc(NS(=O)(=O)c3ccc(Cl)cc3)cc2C(=O)N([C@@H](C)CO)C[C@H]1C -9.03%, CCCC#Cc1ccc([C@@H]2[C@@H](C#N)N(C(=O)C3CC3)[C@H]2CO)cc1 -16.8%

Growth activity, negative = inhibition, active:
CO[C@@H]1CN(C)C(=O)c2ccc(NC(=O)Nc3cc(Cl)cc(Cl)c3)cc2OC[C@H](C)NC[C@H]1C -99.2%, COc1ccc(CN(C)C[C@@H]2OCCCC[C@@H](C)Oc3ccc(NC(=O)Nc4ccc(C(F)(F)F)cc4)cc3C(=O)N([C@H](C)CO)C[C@H]2C)cc1 -85.2%
